This is an account of results in PubChem BioAssay (NCI).

Among the test systems are DU-145 prostate; K-562 leukemia; MALME-3M melanoma; MDA-MB-231 breast; RXF 393 renal; SF-268 CNS; SF-295 CNS; SF-539 CNS; UACC-257 melanoma; M14 melanoma; HCT-15 colon; HT29 colon; SNB-75 CNS; SNB-19 CNS; U251 CNS; PC-3 prostate; SK-MEL-5 melanoma; UACC-62 melanoma; LOX IMVI melanoma; SK-MEL-28 melanoma.
Common to all, as to experiment: NCI-60 one-dose screen, 48 h (100 = growth as untreated, 0 = no growth, -100 = all killed)
What all share (settings): 10 µM unless noted

About 83,000 compounds went through this panel and 20% of them were active in at least one assay; those are over-represented in the sample as a whole.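 Activity criterion: percent growth below 10, measured after cells in 96-well plates were exposed to a single compound concentration for 48 hours.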 Unmarked numbers belong to inactive results. Calls of active or inactive are those of the source.

For the compound `Cc1ccc(NC(=O)CN2CCOCC2)cc1Cl`, the growth in the assay on DU-145 prostate is 102%; with K-562 leukemia, 94.7%; in the assay with MALME-3M melanoma, 102%; in the assay on MDA-MB-231 breast, 96%; in the assay on RXF 393 renal, 104%; with SF-268 CNS it was 103%. The growth with SF-295 CNS is 94.3%; in the assay with SF-539 CNS it was 98.7%; in the assay with UACC-257 melanoma, 88.1%; in the assay on M14 melanoma, 100%; in the assay with HCT-15 colon, 102%; in the assay on HT29 colon, 80.6%. Moreover, the growth was 97.4% with SNB-75 CNS; 94.8% with SNB-19 CNS; 97.7% in the assay with U251 CNS; 74.7% in the assay with PC-3 prostate; 95.6% in the assay with SK-MEL-5 melanoma; 92.7% in the assay with UACC-62 melanoma. Moreover, the growth is 101% in the assay on LOX IMVI melanoma and 104% in the assay on SK-MEL-28 melanoma.
Turning to `CCN(CC)CC(=O)Nc1c(C)cccc1C`, the growth in the assay with DU-145 prostate is 121%; with K-562 leukemia, 99.8%; with MALME-3M melanoma it was 93.3%; in the assay on MDA-MB-231 breast, 108%; in the assay on RXF 393 renal, 102%; with SF-268 CNS, 108%. Besides, the growth is 89.8% with SF-295 CNS; 104% in the assay on SF-539 CNS; 108% with UACC-257 melanoma; 100% in the assay with M14 melanoma; 98.1% in the assay with HCT-15 colon; 111% in the assay on HT29 colon. For the same compound, the growth with SNB-75 CNS is 95.5%; in the assay with SNB-19 CNS, 106%; with U251 CNS, 106%; in the assay with PC-3 prostate it was 100%; in the assay with SK-MEL-5 melanoma, 93.2%; with UACC-62 melanoma, 105%. The growth in the assay with LOX IMVI melanoma is 100%; in the assay with SK-MEL-28 melanoma it was 110%.
With `NC(=S)NNC1CCCCC1`, the growth is 109% in the assay on DU-145 prostate; 87.6% with K-562 leukemia; 97.3% in the assay with MALME-3M melanoma; 92.1% in the assay on MDA-MB-231 breast; 107% in the assay on RXF 393 renal; 97.4% in the assay with SF-268 CNS. Moreover, the growth in the assay on SF-295 CNS was 96.4%; in the assay on SF-539 CNS, 96.4%; with UACC-257 melanoma, 80.1%; with M14 melanoma it was 98.4%; with HCT-15 colon it was 99.7%; in the assay on HT29 colon, 94.4%. Further, the growth with SNB-75 CNS was 91.5%; in the assay with SNB-19 CNS, 101%; in the assay with U251 CNS, 93.6%; in the assay on PC-3 prostate it was 87.7%; with SK-MEL-5 melanoma, 95.1%; in the assay on UACC-62 melanoma, 95.7%. The growth is 97.6% with LOX IMVI melanoma and 111% with SK-MEL-28 melanoma.
Regarding `CCc1cccc(-c2ccccc2)c1`, the growth with DU-145 prostate was 110%; in the assay on K-562 leukemia, 109%; with MALME-3M melanoma, 114%; with MDA-MB-231 breast, 114%; in the assay on RXF 393 renal, 130%; in the assay on SF-268 CNS, 108%. The growth in the assay on SF-295 CNS is 107%; in the assay with SF-539 CNS, 97.6%; in the assay on UACC-257 melanoma, 99.1%; in the assay on M14 melanoma, 92.6%; in the assay with HCT-15 colon, 103%; in the assay on HT29 colon, 114%. In addition, the growth in the assay with SNB-75 CNS is 105%; in the assay on SNB-19 CNS, 107%; in the assay with U251 CNS it was 106%; in the assay with PC-3 prostate it was 99%; in the assay on SK-MEL-5 melanoma it was 111%; in the assay with UACC-62 melanoma, 103%. Moreover, the growth was 109% in the assay on LOX IMVI melanoma and 120% with SK-MEL-28 melanoma.
As to `Nc1nccc2c1ccn2-c1cccc(NC(=O)c2ccc(N3CCOCC3)c(C(F)(F)F)c2)c1`, the growth in the assay on DU-145 prostate is -0.195% (active); in the assay with K-562 leukemia, 9.79% (active); in the assay on MALME-3M melanoma, 39.8%; in the assay with MDA-MB-231 breast, 6.1% (active); in the assay on RXF 393 renal, -75.9% (active); in the assay on SF-268 CNS it was 21.8%. Further, the growth in the assay with SF-295 CNS is -30.9% (active); in the assay on SF-539 CNS, 3.23% (active); with UACC-257 melanoma it was 59.2%; in the assay with M14 melanoma, 16%; in the assay on HCT-15 colon, 9.8% (active); in the assay on HT29 colon, -47.2% (active). Moreover, the growth in the assay on SNB-75 CNS was 23.8%; in the assay with SNB-19 CNS, 31.9%; in the assay with U251 CNS, 8.89% (active); with PC-3 prostate it was 18%; in the assay on SK-MEL-5 melanoma, -43.7% (active); in the assay with UACC-62 melanoma it was 13.8%. Moreover, the growth with LOX IMVI melanoma was 5.35% (active); in the assay with SK-MEL-28 melanoma, 47.3%.
Take `O=C(NNC(=O)c1ccc([N+](=O)[O-])cc1)c1ccc([N+](=O)[O-])cc1`: the growth is 113% with DU-145 prostate; 93.6% with K-562 leukemia; 112% in the assay on MALME-3M melanoma; 117% in the assay with MDA-MB-231 breast; 111% with RXF 393 renal; 101% in the assay on SF-268 CNS. Further, the growth is 94.2% in the assay on SF-295 CNS; 91.4% with SF-539 CNS; 111% with UACC-257 melanoma; 95.4% with M14 melanoma; 97% with HCT-15 colon; 101% in the assay with HT29 colon. The growth with SNB-75 CNS was 84.5%; in the assay with SNB-19 CNS, 109%; with U251 CNS, 104%; in the assay on PC-3 prostate, 102%; in the assay on SK-MEL-5 melanoma it was 99.8%; in the assay with UACC-62 melanoma it was 99.9%. The growth in the assay on LOX IMVI melanoma is 97.2%; in the assay on SK-MEL-28 melanoma it was 109%.
As to `COc1ccc(-c2nnc(SCC(=O)N3CCN(c4cc5c(cc4F)c(=O)c(C(=O)O)cn5C4CC4)CC3)o2)cc1OC`, the growth in the assay with DU-145 prostate is 99.3%; in the assay with K-562 leukemia it was 74.5%; in the assay with MALME-3M melanoma, 101%; in the assay on MDA-MB-231 breast, 110%; with RXF 393 renal, 118%; in the assay with SF-268 CNS, 104%. Also, the growth was 89.1% in the assay with SF-295 CNS; 96.5% in the assay with SF-539 CNS; 101% in the assay on UACC-257 melanoma; 76.2% in the assay with M14 melanoma; 93.6% in the assay on HCT-15 colon; 94.6% with HT29 colon. Further, the growth is 98.4% in the assay on SNB-75 CNS; 97.4% with SNB-19 CNS; 98.4% in the assay with U251 CNS; 59.2% with PC-3 prostate; 99.7% in the assay with SK-MEL-5 melanoma; 97.7% in the assay with UACC-62 melanoma. The figures for the growth with LOX IMVI melanoma and in the assay on SK-MEL-28 melanoma were 81.6% and 95.2%, respectively.
